These results are taken from PubChem BioAssay (NCATS).

The nature of test [1]: qHTS of pediatric cancer cell lines to identify multiple opportunities for drug repurposing: Primary screen for TC32 cells (AID 1347089). Also: nearly all actives have a fitted effect of over 60% in size. The essentials:
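A viability screen of TC32 cells was run over 48 h, with primary MIPE doses spanning 0.78 nM–46 µM and NPC doses 0.59 nM–46 µM. ATP luminescence (CellTiter-Glo) served as the read-out.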

A short description of test [2]: qHTS of pediatric cancer cell lines to identify multiple opportunities for drug repurposing: Primary screen for DAOY cells (AID 1347090). Also: nearly all actives have a fitted effect of over 55% in size. The essentials: (§1)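 Eight- or eleven-point concentration series, 48 h treatment at 37 degrees C in growth media; readout CellTiter-Glo luminescence. Potency and efficacy were taken from the concentration-response curves.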
The nature of test [3]: qHTS of pediatric cancer cell lines to identify multiple opportunities for drug repurposing: Primary screen for SJ-GBM2 cells (AID 1347091). The essentials: as §1
(In general: In qHTS, concentration-response curves come from the screen itself.)

A short description of test [4]: qHTS of pediatric cancer cell lines to identify multiple opportunities for drug repurposing: Primary screen for A673 cells (AID 1347092). Also: nearly all actives have a fitted effect of over 45% in size. Put shortly:
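Titration-based qHTS on A673 cells: MIPE compounds spanned 11 points (0.78 nM to 46 µM final), NPC compounds 8 points (0.59 nM to 46 µM final). Viability after 48 h was measured by ATP luminescence.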

A short description of test [5]: qHTS of pediatric cancer cell lines to identify multiple opportunities for drug repurposing: Primary screen for SK-N-MC cells (AID 1347093). Put shortly:
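Metabolically active cells were quantified by ATP-dependent luminescence (CellTiter-Glo, 15 min at room temperature) following 48 h treatment. Cells had been plated at 500-1,000 per well and settled for 5 h beforehand.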

Test [6] is described as follows: qHTS of pediatric cancer cell lines to identify multiple opportunities for drug repurposing: Primary screen for BT-37 cells (AID 1347094). Put shortly: (§2)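 Viability was measured as metabolically active cells after 48 hours of treatment, read by CellTiter-Glo luminescence. Compounds were tested at multiple final concentrations, giving concentration-response curves.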

Test [7] is described as follows: qHTS of pediatric cancer cell lines to identify multiple opportunities for drug repurposing: Primary screen for NB-EBc1 cells (AID 1347095). The essentials:
as §2

A short description of test [8]: qHTS of pediatric cancer cell lines to identify multiple opportunities for drug repurposing: Primary screen for U-2 OS cells (AID 1347096). Also: nearly all actives have a fitted effect of over 50% in size. The essentials:
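Cells (500-1,000/well) in growth media were settled 5 h at 37 degrees C, then given compounds for 48 h. Viability was read as CellTiter-Glo luminescence. Primary runs used MIPE at 11 points (0.78 nM-46 µM) and NPC at 8 points (0.59 nM-46 µM); follow-ups used 11 points.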

Records with an inconclusive call do not appear. Active and inactive are the calls of the source. Calls follow the shape of the dose curve; as a rule, active = well fitted curve in the direction sought with a large enough effect; inconclusive = small, poorly fitted or top-dose-only effect, or another doubt; inactive = no such curve, though single readings can be large; an effect the other way counts as inactive or inconclusive.
Potency is read from the fitted curve at half-maximal effect.

For `Nc1ccccc1NC(=O)c1ccc(CNC(=O)OCc2cccnc2)cc1`, the Potency is 8290 nM (active) in test [1]; 4690 nM (active) in test [2]; 4180 nM (active) in test [3]; 1480 nM (active) in test [4]; 93.5 nM (active) in test [5]; 3850 nM (active) in test [6]. In addition, the results for the Potency in test [7] and in test [8] were 1320 nM (active) and 1870 nM (active), respectively.

For the compound `COc1ccc(C=Cc2cc(OC)c(OC)c(OC)c2)cc1O`, the Potency in test [1] is 0.4 nM (active); in test [2] it was 1 nM (active); in test [3], 1 nM (active); in test [4], 1 nM (active); in test [5], 1 nM (active); in test [6] it was 13.7 nM (active). In addition, in test [7], the Potency was 1 nM (active). In addition, in test [8], the Potency entry was “inactive”.

In the case of `CC(C)(C)c1cnc(CSc2cnc(NC(=O)C3CCNCC3)s2)o1`, the Potency is 1310 nM (active) in test [1]; 935 nM (active) in test [2]; 187 nM (active) in test [3]; 46.9 nM (active) in test [4]; 332 nM (active) in test [5]; 385 nM (active) in test [6]. The Potency in test [7] was 935 nM (active).

With `c1nc2nc(Nc3ccc(N4CCOCC4)cc3)nc(NC3CCCCC3)c2[nH]1`, the Potency in test [1] was 4660 nM (active); in test [2], 18700 nM (active); in test [3], 1480 nM (active); in test [4], 4690 nM (active); in test [5] it was 935 nM (active); in test [6], 21700 nM (active). In test [7], the Potency was 3720 nM (active). Further, the Potency result in test [8] was “inactive”.

On to `CC[C@H]1CN2CCc3cc(OC)c(OC)cc3[C@H]2C[C@@H]1C[C@@H]1NCCc2cc(OC)c(OC)cc21`, for which the Potency in test [1] is 1170 nM (active); in test [2], 935 nM (active); in test [3] it was 209 nM (active); in test [4], 118 nM (active); in test [5], 296 nM (active); in test [6], 544 nM (active). Moreover, the Potency in test [7] was 935 nM (active); in test [8], 1180 nM (active).

In the case of `CCc1c2c(nc3ccc(O)cc13)-c1cc3c(c(=O)n1C2)COC(=O)[C@]3(O)CC`, the Potency was 8.3 nM (active) in test [1]; 29.6 nM (active) in test [2]; 6.6 nM (active) in test [3]; 7.4 nM (active) in test [4]; 2.1 nM (active) in test [5]; 8.6 nM (active) in test [6]. Also, in test [7], the Potency was 1 nM (active). For the same compound, in test [8], the Potency result was “inactive”.

Take `O=c1[nH]nc(Sc2ncc([N+](=O)[O-])s2)n1-c1ccc2c(c1)OCCO2`: the Potency entry in test [1] was “inactive”. The Potency in test [2] is 9350 nM (active); in test [3], 9350 nM (active); in test [4], 3720 nM (active); in test [5], 9350 nM (active); in test [6], 21700 nM (active); in test [7] it was 2640 nM (active). Moreover, in test [8], the Potency is 11800 nM (active).

As to `CCN1CCN(Cc2ccc(-c3cc4c(N[C@H](C)c5ccccc5)ncnc4[nH]3)cc2)CC1`, the Potency in test [1] was 117 nM (active); in test [2] it was 1 nM (active); in test [3], 332 nM (active); in test [4] it was 1 nM (active); in test [5], 1 nM (active); in test [6] it was 153 nM (active). Besides, the Potency was 46.9 nM (active) in test [7] and 18700 nM (active) in test [8].

For the compound `Cn1c2cc(S(C)=O)sc2c2cnn(Cc3cccc(N)c3)c(=O)c21` (centres undefined), the Potency result in test [1], in test [2], in test [3], in test [4], in test [5] and in test [6] was “inactive” in each case. For the same compound, the Potency result in test [7] and in test [8] was “inactive” in each case.

As for `C[C@@]12O[C@@H](C[C@]1(O)CO)n1c3ccccc3c3c4c(c5c6ccccc6n2c5c31)CNC4=O`, the Potency is 1860 nM (active) in test [1]; 4690 nM (active) in test [2]; 235 nM (active) in test [3]; 743 nM (active) in test [4]; 37.2 nM (active) in test [5]; 4850 nM (active) in test [6]. In test [7], the Potency is 1180 nM (active).

Consider `CC1COC2(CCN(c3nc(=O)c4cc(C(F)(F)F)cc([N+](=O)[O-])c4s3)CC2)O1` (centres undefined), for which the Potency result in test [1], in test [2], in test [3], in test [4], in test [5] and in test [6] was “inactive” each time. Also, the Potency result in test [7] and in test [8] was “inactive” each time.

`CC(=O)Nc1nc(C)c(-c2ccc(Cl)c(S(=O)(=O)NCCO)c2)s1`: the Potency is 4150 nM (active) in test [1]; 5900 nM (active) in test [2]; 1870 nM (active) in test [3]; 1870 nM (active) in test [4]; 132 nM (active) in test [5]; 15300 nM (active) in test [6]. In test [7], the Potency was 3720 nM (active).

As for `C=CCn1c(=O)c2cnc(Nc3ccc(N4CCN(C)CC4)cc3)nc2n1-c1cccc(C(C)(C)O)n1`, the Potency is 2620 nM (active) in test [1]; 372 nM (active) in test [2]; 166 nM (active) in test [3]; 74.3 nM (active) in test [4]; 83.3 nM (active) in test [5]; 611 nM (active) in test [6]. For the same compound, the Potency is 209 nM (active) in test [7] and 3720 nM (active) in test [8].

On to `Cc1ccc2nc(NC(=O)CSc3nc4c(c(=O)n3-c3ccccc3)SCC4)sc2c1`, for which the Potency entry in test [1] was “inactive”. The Potency in test [2] is 18700 nM (active); in test [3] it was 14800 nM (active); in test [4] it was 14800 nM (active).

Regarding `COc1cccc(Nc2c(C(N)=O)cnc3c(C)cc(S(=O)(=O)c4cccc(C(=O)N(C)C)c4)cc23)c1`, the Potency result in test [1], in test [2], in test [3], in test [4], in test [6] and in test [7] was “inactive” each time. In addition, the Potency entry in test [8] was “inactive”. Also, the Potency in test [5] was 6450 nM (active).

As for `COc1cccc2c(NCc3ccccc3)nc(-n3c(N)nc4ccccc43)nc12`, the Potency result in test [1] is “inactive”. The Potency in test [2] is 9350 nM (active); in test [3], 9350 nM (active); in test [4], 5900 nM (active); in test [5], 3720 nM (active); in test [6], 7690 nM (active); in test [7] it was 9350 nM (active). Further, the Potency in test [8] is 9350 nM (active).

For `Cc1cc(N2CCOCC2)cc2[nH]c(-c3c(NC[C@@H](O)c4cccc(Cl)c4)cc[nH]c3=O)nc12`, the Potency was 739 nM (active) in test [1]; 935 nM (active) in test [2]; 16600 nM (active) in test [3]; 296 nM (active) in test [4]; 11.8 nM (active) in test [5]; 24300 nM (active) in test [6]. Further, the Potency was 590 nM (active) in test [7] and 18700 nM (active) in test [8].
